Experimental findings from PubChem BioAssay (NCI) are described below.

The panel holds about 83,000 compounds, 20% with a hit somewhere; the sample as a whole holds those more often.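 Assay: single dose, 48 h. Readout: percent growth (0 = no net growth; negative = cell death). Active: <10.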 Unmarked numbers belong to inactive results. The source made the active and inactive calls.

Among the test systems are T-47D breast; BT-549 breast; MDA-MB-435 melanoma; SW-620 colon; MCF7 breast; HCT-116 colon; HCC-2998 colon; KM12 colon.
What all share (assay): NCI-60 one-dose screen, 48 h (100 = growth as untreated, 0 = no growth, -100 = all killed)
What all share (conditions): 10 µM unless noted

As to `O=C(NS(=O)(=O)c1ccccc1)n1cc(-c2ccncc2)c(-c2cc(O)cc(Cl)c2)n1`, the growth is 90.1% with T-47D breast; 101% in the test with BT-549 breast; 66.6% in the test with MDA-MB-435 melanoma; 123% in the test on SW-620 colon; 102% in the test on MCF7 breast; 91.7% with HCT-116 colon. Besides, the growth in the test with HCC-2998 colon was 128%; in the test with KM12 colon it was 99.5%.
On to `O=C1CC2C=CCN2C=C1NC(=O)c1ccccc1` (configuration not stated), for which the growth in the test with T-47D breast was 99.8%; with BT-549 breast it was 103%; with MDA-MB-435 melanoma, 105%; with SW-620 colon it was 109%; in the test with MCF7 breast, 101%; in the test on HCT-116 colon, 93.6%. Also, the growth in the test on HCC-2998 colon and in the test on KM12 colon was 101% each time.
Consider `CN(CCNc1ccc(C(=N)N)cc1)c1ccc(C(=N)N)cc1`, for which the growth with T-47D breast was 126%; in the test on BT-549 breast, 102%; in the test with MDA-MB-435 melanoma, 92.6%; in the test on SW-620 colon it was 98.6%; with MCF7 breast it was 116%; in the test with HCT-116 colon it was 101%. For the same molecule, the values for the growth in the test on HCC-2998 colon and in the test with KM12 colon were 99.6% and 86.2%, respectively.
`O=C(c1ccc(F)cc1)C1CCN(CCn2c(=O)[nH]c3ccccc3c2=O)CC1`: the growth was 102% in the test with T-47D breast; 107% in the test on BT-549 breast; 104% in the test with MDA-MB-435 melanoma; 102% in the test on SW-620 colon; 97.6% in the test on MCF7 breast; 110% in the test with HCT-116 colon. Moreover, the results for the growth with HCC-2998 colon and in the test on KM12 colon were 105% and 104%, respectively.
On to `CCN1C(=O)N(CC)C2C1NN=c1s/c(=C3\C(=O)N(C)c4ccccc43)c(=O)n12` (configuration not stated), for which the growth was 18.5% in the test on T-47D breast; 55.8% in the test on BT-549 breast; -34.4% (active) in the test on MDA-MB-435 melanoma; 28.3% in the test with SW-620 colon; 24.9% in the test on MCF7 breast; 8.97% (active) in the test with HCT-116 colon. The growth is 22.1% with HCC-2998 colon and 20.9% in the test with KM12 colon.
Consider `CC(=O)/C(Br)=C/c1ccc(Br)o1`, for which the growth in the test with T-47D breast was 44.8%; with BT-549 breast it was 52.1%; in the test with MDA-MB-435 melanoma it was 62.4%; with SW-620 colon it was 15.4%; in the test with MCF7 breast, 33%; with HCT-116 colon it was -66.2% (active). In addition, the growth in the test on HCC-2998 colon is 93.4%; with KM12 colon, 105%.
For `Nc1ccc(N)c2c1C(=O)c1cccc([N+](=O)[O-])c1C2=O`, the growth with T-47D breast was 38.2%; with BT-549 breast, 21.6%; with MDA-MB-435 melanoma it was 67.3%; in the test on SW-620 colon, 51.5%; with MCF7 breast it was 16.5%; with HCT-116 colon, 19.7%. The growth in the test on HCC-2998 colon was -60.6% (active); in the test with KM12 colon, 42%.
For the molecule `Cc1cc2c(c(C)n1)CN(C(=O)Nc1nc(-c3cncs3)ccc1N)C2`, the growth with T-47D breast was 90.5%; with BT-549 breast, 105%; with MDA-MB-435 melanoma, 102%; in the test with SW-620 colon, 107%; in the test with MCF7 breast, 89.3%; in the test on HCT-116 colon, 92.3%. In addition, the growth in the test on HCC-2998 colon was 107%; with KM12 colon, 95.8%.
Consider `CC1(C)CCC[C@]23C(=O)O[C@](O)(C(=O)C4=C[C@@](C)(/C=C/CCCc5ccc6ccc7cccc8ccc5c6c78)CC[C@@]42O)[C@@H]13`, for which the growth is -60.5% (active) in the test on T-47D breast; -71.9% (active) in the test on BT-549 breast; -92.4% (active) in the test with MDA-MB-435 melanoma; -63.3% (active) with SW-620 colon; -57.4% (active) in the test with MCF7 breast; -91.8% (active) in the test with HCT-116 colon. In addition, the growth in the test with HCC-2998 colon is -86% (active); in the test with KM12 colon it was -83.3% (active).
Consider `C(CCCSC1=NCCN1)CCSC1=NCCN1`, for which the growth with T-47D breast is 101%; with BT-549 breast, 112%; in the test on MDA-MB-435 melanoma, 103%; in the test with SW-620 colon, 98.2%; with MCF7 breast, 97.5%; with HCT-116 colon it was 90.7%. The growth with HCC-2998 colon was 103%; in the test on KM12 colon, 113%.
On to `CCN(CC)CCCC(Nc1c2ccc(Cl)cc2nc2ccc(OC)cc12)c1ccncc1` (configuration not stated), for which the growth is 113% in the test on T-47D breast; 94.6% in the test with BT-549 breast; 93% in the test with MDA-MB-435 melanoma; 61.9% in the test with SW-620 colon; 61.2% in the test on MCF7 breast; 60.8% with HCT-116 colon. In addition, the growth in the test with HCC-2998 colon was 71%; in the test with KM12 colon it was 69.1%.
`N#CC1=C(N)Oc2c(ccc3cccnc23)C1c1ccccc1` (configuration not stated): the growth in the test with T-47D breast was 50.4%; in the test with BT-549 breast, 51.8%; with MDA-MB-435 melanoma it was -47.4% (active); in the test on SW-620 colon, 29%; in the test with MCF7 breast, 24.6%; in the test on HCT-116 colon, 22.2%. Further, the growth in the test with HCC-2998 colon is 50.4%; in the test with KM12 colon it was 25.2%.
As for `Cn1ccnc1C(=O)/C=C/c1ccc(C(=O)Nc2ccccc2F)cc1`, the growth with T-47D breast is 38.3%; in the test on BT-549 breast, -13.2% (active); with MDA-MB-435 melanoma, 1.95% (active); in the test on SW-620 colon it was 13.5%; in the test on MCF7 breast it was 13.4%; in the test on HCT-116 colon, 8.83% (active). In addition, the values for the growth in the test with HCC-2998 colon and with KM12 colon were 88% and 13.8%, respectively.
`O=C(Nc1ccccc1CNc1nc(Nc2ccc(OCCN3CCCC3)cc2)ncc1Cl)NC1CCCCC1`: the growth with T-47D breast was 100%; with BT-549 breast, 83.7%; in the test with MDA-MB-435 melanoma, -83.9% (active); in the test on SW-620 colon it was 87.7%; in the test on MCF7 breast it was 55.2%; in the test with HCT-116 colon, 90.9%. Further, the growth is 95.5% with HCC-2998 colon and 71.5% in the test with KM12 colon.
